# From PubChem BioAssay
# 4MU fluor: compounds fluorescent in 4-MU spectral region | compound autofluorescence, 340/450 nm, 4-MU equivalents; active compounds read high | max dye-equivalent concentration, M | 59,000 tested, 11% active; in the data active = max dye-equivalent concentration above about 10 nM; inconclusive = mostly about 1.1 nM to 9.6 nM
#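 Intrinsic fluorescence at 340/450 nm (ex/em) was read after 15 min at room temperature in pH 8.0, 100 mM Tris. Each compound concentration expressed as 4-MU-equivalent concentration from a six-point 4-MU standard series on each plate.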
# HADH2 inhib: inhibitors of human HADH2 dehydrogenase. Potency, µM (titrated, usually from 57.1 µM), inactives show at the highest dose activity change, negative = inhibition, usual class: inhibitors. recombinant HADH2, NADH fluorescence, beta-hydroxybutyryl-CoA. 73,000 tested, 3.4% active. AID 886; also: potency is read from the fitted curve at half-maximal effect; % is scaled to controls: 0 for no effect and ±100 for the full control effect; nearly all actives have a fitted effect of over 60% in size
# Target sequence (Q99714 whole entry, looked up, one chain of several): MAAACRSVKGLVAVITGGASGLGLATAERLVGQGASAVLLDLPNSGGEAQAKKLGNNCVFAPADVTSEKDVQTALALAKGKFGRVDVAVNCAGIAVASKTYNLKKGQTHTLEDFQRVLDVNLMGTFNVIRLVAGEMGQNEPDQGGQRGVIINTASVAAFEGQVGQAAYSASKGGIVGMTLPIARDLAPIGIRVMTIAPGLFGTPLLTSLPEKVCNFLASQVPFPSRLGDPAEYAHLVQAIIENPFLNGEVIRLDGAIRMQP
#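 E. coli-expressed His-tagged HADH2 tested at 20 nM in alkaline Tris buffer (pH 9.0); oxidation of 90 uM beta-hydroxybutyryl-CoA with 1 mM NAD+ tracked fluorimetrically for 4 min.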
# CRE-bla Fsk: modulators of forskolin-stimulated CRE signaling in CHO cells; CHO CRE-bla reporter (cAMP response element driving beta-lactamase), forskolin EC10, beta-lactamase ratio; 71,000 tested, 2.5% active; Potency, µM (highest dose often 38.2 µM), inactives show at the highest dose activity change, negative = inhibition, usual class: activators; active = well fitted activation curve with a large enough effect in the signal ratio, with a control signal flat, not every such curve was filed as active; inconclusive = small, poorly fitted or top-dose-only effect, or effect the other way, or a change in a side signal; the % refers to the signal ratio; also: potency is read from the fitted curve at half-maximal effect; % of control where 0% means no effect
#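 Modulation of forskolin signalling: compounds in titration series added with EC10 NKH 477 to CHO cells carrying a CRE-driven beta-lactamase reporter, 3 h, 37C. CCF4 FRET ratio (460/530 nm, ex 405 nm) gives %activity and AC50.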
# AID923: qHTS Assay for Allosteric/Competitive Inhibitors of Caspase-1: Spectroscopic Profiling in AFC Spectral Region; compound fluorescence, AFC spectral region (405/520 nm); Potency, µM (top dose mostly 57.5 µM), for the others: at the top dose fluorescence increase, most hits filed as activators; 75,000 tested, 1.1% active; AID 923, 2007; also: potency is read from the fitted curve at half-maximal effect; 0% is about no effect
#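 Compound autofluorescence profiled at 405 nm ex/520 nm em during kinetic caspase 1 run (50 nM enzyme, 5 uM Ac-WEHD-AFC, HEPES pH 7.5, 10 mM DTT). Titration up to 57 uM; baseline from regression intercept, normalized to AFC standard curve.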
# A350 fluor: compounds fluorescent in Alexa 350 spectral region; Compound autofluorescence, 340/450 nm, Alexa 350 dye-equivalents; active compounds read high; max dye-equivalent concentration, M; 59,000 tested, 11% active; in the data active = max dye-equivalent concentration above about 10 nM; inconclusive = mostly about 1.1 nM to 9.6 nM
# HSD17B inhib: blocks hydroxysteroid 17-beta dehydrogenase activity; Q99714; recombinant HSD17B10, NADH fluorescence kinetic; Potency, µM (doses to about 57.1 µM), without a hit: at the top dose activity change, negative = inhibition, hits mostly inhibitors; 75,000 tested, 7.6% active; AID 893;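 also: the protocol describes HADH2 (HSD17B10) and not the HSD17B4 of the title; potency is read from the fitted curve at half-maximal effect; % is scaled to controls: 0 for no effect and ±100 for the full control effect; nearly all actives have a fitted effect of over 70% in size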
#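 Enzyme plus compound, 15 min room temperature; substrate mix added (NAD+ 1 mM, beta-hydroxybutyryl-CoA 90 uM final); plates read kinetically for NADH fluorescence. HADH2 was His-tagged, E. coli-derived, 20 nM.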
# * hit, by the source's call; i = inactive; ? = inconclusive; / = no result shown; [ ] = dose if it differs, or a comment. In the library only some 14% were active in any assay of this set; here they are far more common. Unless noted, calls follow the shape of the dose curve; as a rule, active = well fitted curve in the direction sought with a large enough effect; inconclusive = small, poorly fitted or top-dose-only effect, or another doubt; inactive = no such curve, though single readings can be large; an effect the other way counts as inactive or inconclusive.
SMILES,4MU fluor,HADH2 inhib,CRE-bla Fsk,AID923,A350 fluor,HSD17B inhib
COc1cc2c(cc1NC(=O)CSCC(=O)O)oc1ccccc12,i,-2%,-14%,-2%,i,-14%
COCCN(CCOC)c1nc(C)nc2c1nc(-c1ccccc1)n2CCCN1CCCCC1C (stereo unspecified),/,-9%,3%,1%,/,25µM*
CC(=O)c1cc2c(cc1O)OC(C)(C)C=C2,/,/,/,-1%,/,-2%
C=CCn1c(SCc2nc3ccccc3[nH]2)nnc1-c1ccncc1,1.2e-08M*,5%,?,5%,1.5e-08M*,?
COC(=O)[C@H](CCSC)NC(=O)Nc1ccc(C)cc1,i,8%,6%,-1%,i,9%
O=C(c1nc2nc(-c3ccccc3)cc(C(F)(F)F)n2n1)N1CCOCC1,?,?,6%,2%,?,?
O=C(NC12CC3CC(CC(C3)C1)C2)c1cncc(O)c1,i,5%,1%,0%,i,25µM*
O=C(c1ccc(Cl)cc1)c1ccc(OCC(O)CN2CCOCC2)cc1 (stereo unspecified),i,8%,3%,-3%,i,1%
Cn1c(=O)c2c(-c3ccccc3)n(CCCN3CCOCC3)cc2n(C)c1=O,?,?,?,0%,?,-4%
CC(CN(C)C)NC(=O)c1ccc(-n2c(=O)c(=O)[nH]c3ccccc32)cc1 (stereo unspecified),/,-10%,/,2%,/,-2%
COc1ccc(NC(=O)Cn2nc(C(F)(F)F)c3c2CCCC3)c(OC)c1,?,0%,4%,-1%,1.3e-08M*,2%
Cc1cc(NC(=O)c2cc(-c3cccnc3)nc3c(C)c(C)ccc23)no1,3.7e-08M*,9%,-17%,0%,3e-08M*,32µM*
COc1cc2c(cc1OC)-c1cc(NCc3ccccn3)nc(=O)n1CC2,1.7e-07M*,25µM*,13µM*,3%,2.3e-07M*,32µM*
O=c1cc(-c2ccccc2)nc2n1Cc1ccccc1-2,i,12%,?,0%,i,-1%
c1ccc(Cn2nnc3c(N4CCCCCC4)ncnc32)cc1,/,-1%,3.2µM*,3%,/,-1%
COC(=O)c1cc(NC(=O)C2CC2)cc(C(=O)OC)c1,1.1e-08M*,?,7%,1%,1.3e-08M*,-26%
NC(=O)c1nn(-c2ccccc2)nc1N,1.1e-07M*,i,3%,0%,1.1e-07M*,32µM*
CCOc1ccc2[nH]cc(C(=O)N3CCN(CC)CC3)c(=O)c2c1,1.6e-08M*,-28%,-1%,3%,1.6e-08M*,25µM*
O=C(O)c1cc(-c2ccncc2)nc2ccc(F)cc12,1.2e-08M*,10%,1%,1%,1.2e-08M*,-12%
CC(=O)N1CCC2(CC1)CCN(c1ccc(-c3ccccc3)cc1)CC2,i,23%,-14%,12%,i,10µM*
NC(=O)CSc1nnc(CNc2ccc(F)cc2)n1CC1CCCO1 (stereo unspecified),i,7%,0%,2%,i,-7%
O=C(Cn1ncc2c1-c1ccccc1OC2)Nc1nc2ccccc2s1,/,-9%,?,-2%,/,-21%
CCC(=O)Nc1ccc2oc(-c3ccccc3Br)nc2c1,/,58%,19%,2%,/,?
c1ccc(-c2nnc(CSc3nc4ccccc4[nH]3)o2)cc1,i,2%,?,0%,i,-2%
O=C(CSc1ccc2nnc(-c3cccnc3)n2n1)N1CCOCC1,/,?,2%,-2%,/,?
COc1ccc(Cl)cc1NC(=O)CN(C1CCCCC1)S(C)(=O)=O,i,3%,8%,1%,i,-16%
CCCCCCNc1cc2n(c(=O)n1)CCc1cc(OC)c(OC)cc1-2,8.4e-08M*,?,2µM*,1%,1e-07M*,20µM*
N#CCCCCN1c2cccc3cccc(c23)S1(=O)=O,1.3e-07M*,-21%,-1%,3%,1.9e-07M*,?
